Test systems include SR leukemia; RPMI-8226 leukemia; OVCAR-8 ovarian; OVCAR-5 ovarian; OVCAR-4 ovarian; SK-OV-3 ovarian; IGROV1 ovarian; OVCAR-3 ovarian; HS 578T breast; NCI/ADR-RES ovarian; T-47D breast; BT-549 breast; MDA-MB-435 melanoma; SW-620 colon; MCF7 breast; HCT-116 colon; HCC-2998 colon; KM12 colon.
Holding throughout (assay): NCI-60 one-dose screen, 48 h (100 = growth as untreated, 0 = no growth, -100 = all killed)
What all share (details): 10 µM unless noted

About 83,000 compounds went through this panel and 20% of them were active in at least one assay; those are over-represented in the sample as a whole.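 Growth was measured after 48 h exposure to one concentration of compound in 96-well plates. Values under 10 count as active.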 Values without a mark were called inactive. Activity calls are given as the source filed them.

On to `COc1ccc(/C(C)=C(\c2ccc(Cl)cc2)c2ccc(OCCN3CCCCCC3)cc2)cc1F`, for which the growth in the test with SR leukemia was -12.6% (active); in the test with RPMI-8226 leukemia, -9.96% (active); in the test on OVCAR-8 ovarian, 63.7%; in the test on OVCAR-5 ovarian, 58.9%; in the test with OVCAR-4 ovarian, 36%; with SK-OV-3 ovarian, 71.5%. The growth in the test on IGROV1 ovarian is 56.8%; in the test with OVCAR-3 ovarian, 54.9%; with HS 578T breast it was 44.1%; with NCI/ADR-RES ovarian it was 65.7%; in the test with T-47D breast it was 53.6%; with BT-549 breast, 66.3%. The growth is 52.4% with MDA-MB-435 melanoma; 20.3% in the test with SW-620 colon; 24.1% with MCF7 breast; 22.9% in the test with HCT-116 colon; 36.9% in the test on HCC-2998 colon; 23% in the test with KM12 colon.
Take `COc1cc(NC(=O)c2cc(O)c(CC=C(C)C)c(O)c2)cc2c1O[C@]1(C)CC[C@@H](O)C(C)(C)[C@H]1C2`: the growth is 14.1% in the test with SR leukemia; -29.3% (active) in the test on RPMI-8226 leukemia; 54% in the test on OVCAR-8 ovarian; 61.8% with OVCAR-5 ovarian; 51.5% with OVCAR-4 ovarian; 21.5% in the test on SK-OV-3 ovarian. In addition, the growth in the test with IGROV1 ovarian was 52.5%; in the test with OVCAR-3 ovarian it was 31.6%; in the test with HS 578T breast, 13.1%; with NCI/ADR-RES ovarian, 96.4%; in the test with T-47D breast, 7.15% (active); with BT-549 breast, 8.48% (active). The growth in the test with MDA-MB-435 melanoma is 24.2%; in the test with SW-620 colon, 14.7%; with MCF7 breast, 10.5%; in the test with HCT-116 colon, 23.8%; in the test with HCC-2998 colon, 48.7%; with KM12 colon it was 31.1%.
Regarding `CC(=O)Nc1ccc2c(c1)Cc1c(F)cccc1-2`, the growth is 98.2% in the test on SR leukemia; 94.1% in the test on RPMI-8226 leukemia; 95.2% with OVCAR-8 ovarian; 106% in the test with OVCAR-5 ovarian; 106% in the test with OVCAR-4 ovarian; 115% with SK-OV-3 ovarian. The growth with IGROV1 ovarian was 98.8%; in the test with OVCAR-3 ovarian, 105%; in the test on HS 578T breast, 115%; in the test on NCI/ADR-RES ovarian, 107%; in the test on T-47D breast, 76.6%; with BT-549 breast, 109%. For the same molecule, the growth with MDA-MB-435 melanoma is 107%; in the test on SW-620 colon, 102%; in the test on MCF7 breast, 35.9%; in the test on HCT-116 colon, 108%; with HCC-2998 colon, 94.2%; in the test on KM12 colon, 91.5%.
Regarding `CN(C)c1ccc2cc(-c3ccc(Cl)c(Cl)c3)c(N)nc2c1`, the growth in the test on SR leukemia was -29% (active); in the test on RPMI-8226 leukemia it was 13.3%; in the test on OVCAR-8 ovarian, 21%; in the test with OVCAR-5 ovarian, 55.4%; in the test on OVCAR-4 ovarian, 9.09% (active); with SK-OV-3 ovarian, 60.4%. Besides, the growth in the test on IGROV1 ovarian was 42%; in the test on OVCAR-3 ovarian, 31%; in the test with HS 578T breast, 62.4%; in the test on NCI/ADR-RES ovarian it was 15.9%; with T-47D breast, 18.6%; in the test on BT-549 breast, 48.3%. In addition, the growth in the test with MDA-MB-435 melanoma is 22.4%; in the test on SW-620 colon, 30.1%; in the test with MCF7 breast, 24.3%; with HCT-116 colon, 13.3%; with HCC-2998 colon, 44.7%; in the test with KM12 colon it was 28.9%.
Consider `Nc1nc(N)c(-c2ccc(Cl)cc2)c(/C=C/c2ccc([N+](=O)[O-])cc2)n1`, for which the growth in the test with SR leukemia was 44%; in the test with RPMI-8226 leukemia, 67%; in the test with OVCAR-8 ovarian, 89.2%; with OVCAR-5 ovarian, 108%; with OVCAR-4 ovarian, 77.3%; with SK-OV-3 ovarian, 114%. Also, the growth with IGROV1 ovarian was 22.4%; with OVCAR-3 ovarian it was 75.9%; in the test on HS 578T breast it was 60.5%; in the test on NCI/ADR-RES ovarian, 68.3%; with T-47D breast, 84.7%; in the test on BT-549 breast, 92.3%. Also, the growth with MDA-MB-435 melanoma was 41.9%; in the test with SW-620 colon, 26.4%; in the test with MCF7 breast, 82.2%; in the test with HCT-116 colon, 48.9%; with HCC-2998 colon, 77.6%; in the test on KM12 colon, 83.1%.
In the case of `CCOC(=O)c1nnn(-c2ccccc2)c1C1=CN(C)CCC1`, the growth was 88.8% in the test with SR leukemia; 113% in the test on RPMI-8226 leukemia; 102% with OVCAR-8 ovarian; 99.9% in the test on OVCAR-5 ovarian; 99.9% with OVCAR-4 ovarian; 97.2% with SK-OV-3 ovarian. Moreover, the growth was 104% in the test on IGROV1 ovarian; 100% in the test on OVCAR-3 ovarian; 91.9% in the test with HS 578T breast; 102% in the test on NCI/ADR-RES ovarian; 93.3% in the test with T-47D breast; 99.4% in the test with BT-549 breast. Moreover, the growth was 105% in the test on MDA-MB-435 melanoma; 101% in the test on SW-620 colon; 92.9% in the test with MCF7 breast; 87.7% in the test on HCT-116 colon; 95.9% with HCC-2998 colon; 99.9% in the test on KM12 colon.
In the case of `COc1ccc(-n2nnc(C(=O)NCCc3c[nH]c4ccc(F)cc34)c2C)cc1`, the growth with SR leukemia was 82.1%; with RPMI-8226 leukemia, 93.3%; with OVCAR-8 ovarian, 98.6%; in the test on OVCAR-5 ovarian, 101%; in the test on OVCAR-4 ovarian, 107%; in the test with SK-OV-3 ovarian it was 89.8%. For the same molecule, the growth is 107% in the test with IGROV1 ovarian; 103% in the test on OVCAR-3 ovarian; 96.5% with HS 578T breast; 106% with NCI/ADR-RES ovarian; 89.3% in the test with T-47D breast; 103% in the test with BT-549 breast. Moreover, the growth in the test with MDA-MB-435 melanoma was 101%; in the test on SW-620 colon, 101%; in the test with MCF7 breast it was 95.7%; with HCT-116 colon, 93.5%; in the test with HCC-2998 colon it was 106%; with KM12 colon, 103%.
On to `Cc1nc(Nc2ccc(NC(=S)Nc3ccccc3)cc2)nc2nc(Nc3ccc(S(=O)(=O)O)cc3)[nH]c(=O)c12`, for which the growth with SR leukemia is 47.5%; in the test on RPMI-8226 leukemia it was 79.2%; in the test on OVCAR-8 ovarian, 49.8%; in the test on OVCAR-5 ovarian, 103%; with OVCAR-4 ovarian, 113%; with SK-OV-3 ovarian, 98.3%. The growth in the test on IGROV1 ovarian was 72%; in the test on OVCAR-3 ovarian, 139%; in the test with HS 578T breast it was 111%; with NCI/ADR-RES ovarian, 106%; in the test on T-47D breast, 87.3%; in the test on BT-549 breast, 61%. For the same molecule, the growth is 105% in the test with MDA-MB-435 melanoma; 116% in the test with SW-620 colon; 102% with MCF7 breast; 103% with HCT-116 colon; 118% with HCC-2998 colon; 120% in the test with KM12 colon.

(Values after PubChem BioAssay (NCI).)
